The values that follow come from PubChem BioAssay (NCATS).

Unmarked numbers belong to inactive results. A call without a number means that no potency is given here. Active and inactive are the calls of the source. The call rests on the fitted dose curve; in most records, active means well fitted inhibition curve with a large enough effect; inconclusive means small, poorly fitted or top-dose-only effect; inactive means flat fitted curve, though single readings scatter.

The experiment has as its system Nanoluciferase (engineered Oplophorus gracilirostris luciferase). Nature of the experiment: Primary Nanoluciferase (NLuc) qHTS assay for identification of artifact compounds. (AID 1845222). The conditions noted are these: NLuc-conditioned medium, Nano-Glo luminescence, 5 min; series mostly up to 54.1 µM. The essentials: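 Concentration-response data were obtained by luminescence after 5 min with Nano-Glo substrate at 1:100. The enzyme was diluted S16 NLuc-expressing cell medium, preincubated with compound for 15 min at RT. Curves were fitted with a 4-parameter Hill model.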
A general note: qHTS replaces the single test concentration by a dilution series.
For the compound `CC1OC(OC2C(C)OC(OC3C(OC(=O)/C=C/c4ccc(O)cc4)C(CO)OC(OC4(COC(=O)/C=C/c5ccc(O)cc5)OC(CO)C(O)C4O)C3OC3OCC(O)(CO)C3O)C(O)C2O)C(O)C(O)C1O` (stereo not drawn), the activity, negative = inhibition was 0.249% [at 11.6 µM].
As to `C[C@]1(OC(=O)/C=C/c2ccccc2)C[C@H](O)[C@]2(O)C=CO[C@@H](O[C@@H]3O[C@H](CO)[C@@H](O)[C@H](O)[C@H]3O)C12` (stereo partly drawn), the Potency entry was “inactive”.
In the case of `C[C@@H]1O[C@@H](O[C@H]2[C@H](OC(=O)C34CCC5(C)C(=CCC6C7(C)CC(O)C(O[C@@H]8O[C@H](C(=O)O)[C@@H](O)[C@H](O)[C@H]8O)C(C)(C(=O)O)C7CCC65C)C3CC(C)(C)CC4O)O[C@H](C)[C@@H](O)[C@@H]2O)[C@H](O)[C@@H](O[C@@H]2OC[C@](O)(CO)[C@H]2O[C@@H]2O[C@H](CO)[C@@H](O)[C@H](O)[C@H]2O)[C@H]1O` (stereo partly drawn), the activity, negative = inhibition was 0% [at 11.6 µM].
For the compound `CC1(C(=O)O)CCCC2(C)C1CCC13CC(CCC21)C1(CO)OC31` (stereo not drawn), the Potency entry was “inactive”.
In the case of `CC1(C)O[C@@]2(C)CC[C@@H]1C[C@@H]2OC1OC(CO)C(O)C(O)C1O` (stereo partly drawn), the Potency result was “inactive”.
Regarding `C=C(C)C(C)C1OC23CC4(CO2)C(CCC2C5(C)CCC(OC6OCC(O)C(OC7OC(CO)C(O)C(OC8OCC(O)C(O)C8O)C7O)C6OC6OC(CO)C(O)C6O)C(C)(C)C5CCC24C)C3C(C)(O)C1OC(C)=O` (stereo not drawn), the activity, negative = inhibition is 3.65% [at 11.6 µM].
For the compound `COc1cc(C2c3cc(O)c(OC)cc3CC(CO)C2CO)ccc1O` (stereo not drawn), the Potency entry is “inactive”.
Take `C=CC1(C)CC2=CCC3C(C)(C(=O)O)CCCC3(C)C2CC1OC(C)=O` (stereo not drawn): the Potency result is “inactive”.
